Data: article PMC5540273 (PLoS ONE, 2017)

Test system: WNK1
Conditions: concentration: 1 μM,replicates: in singlicate; n = 1
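Note: KINOMEscan kinase panel screen.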

Structure (SMILES) | %Inh [%]
CC(C(=O)NC1CCN(c2ccnc(Nc3ccc(F)cc3)n2)C1)c1ccc(Cl)cc1 (centres unmarked) [GSK1379713] | 1
CNC(=O)c1ccccc1Nc1nc(Nc2cccc(CS(C)(=O)=O)c2)ncc1C.O=CO [GSK1520489] | 9
COc1ccc(Nc2nccc(N3CCC(NC(=O)c4cccc(C#N)c4)C3)n2)cc1 (centres unmarked) [GSK1379730] | 2
CN1CCN(CCNc2nc3cc(Oc4ccc(NC(=O)Nc5cc(C(F)(F)F)ccc5F)cc4)ccc3[nH]2)CC1.Cl.Cl [GW768504] | 0
COc1cc(Nc2nccc(N3CCC(NC(=O)c4cccc(C#N)c4)C3)n2)cc(OC)c1OC (centres unmarked) [GSK1379751] | 13
CSc1nccc(-c2c(-c3ccc(F)cc3)ncn2CCCN2CCOCC2)n1.Cl [SB-217146] | 21
O=C(NCC1CC1)c1ccc(-c2cc(C(=O)NC3CC3)ccc2F)cc1 [GW810445] | 0
Cl.Cl.NC[C@H](CC1CCCCC1)NC(=O)c1ccc(-c2ccnc3[nH]ccc23)s1 [GSK1581428] | 0
Cc1cccc(-c2nc(Nc3ccncc3)c3sccc3n2)n1 [GW869641] | 27
CCNCC(Cc1ccccc1)NC(=O)c1cc(Br)c(-c2ccnc3[nH]ccc23)s1.Cl.Cl (centres unmarked) [GSK1383280] | 0
CC(C)S(=O)(=O)N1CCN(Cc2ccc3c(c2)nc(NC(=O)c2ccsc2)n3C[C@H](O)c2ccccc2)CC1 [GW635815] | 3
CN(c1cccc(CNc2nc(Nc3ccc4c(c3)CC(=O)N4)ncc2C(F)(F)F)c1)S(C)(=O)=O | 0
COc1cc2nccc(Nc3ccc(Oc4ccccc4)cc3)c2cc1OC.Cl [GI261656] | 0
c1ccc(Oc2ccc(Nc3ccnc4ccc(-c5ccccn5)cc34)cc2)cc1 [GW407034] | 20
Cn1ccc2ncnc(Oc3ccc(NC(=O)Nc4cc(C(C)(C)C)on4)c(Cl)c3)c21 | 0
CS(=O)(=O)Nc1ccc(-c2ccnc3[nH]ccc23)cc1 [GSK993273] | 13
FC(F)(F)c1cc(Br)cc(Nc2nccc(-c3cnn4ncccc34)n2)c1 [GW810578] | 14
Cn1ccc2ncnc(Oc3ccc(NC(=O)Nc4cccc(C(F)(F)F)c4)c(F)c3)c21 | 0
CN(c1ccccc1CNc1nc(Nc2ccc3c(c2)CC(=O)N3)ncc1C(F)(F)F)S(C)(=O)=O | 0

Structure (SMILES) | %Inh [%]
O=C1NCCc2[nH]c(-c3ccncc3)cc21 | 0
COc1cccc(CNC(=O)NC2CCN(c3ccnc(Nc4cc(OC)c(OC)c(OC)c4)n3)C2)c1 (centres unmarked) [GSK1379765] | 4
CC(C)c1nc(-c2cccc(NS(=O)(=O)c3ccccc3)c2)c(-c2ccnc(Nc3ccc4c(c3)CN(C)CC4)n2)s1 [GSK1649598] | 8
C[C@@H](Oc1cc(-n2cnc3ccc(-c4ccncc4)cc32)sc1C(N)=O)c1ccccc1Cl [GSK483724] | 46
Cc1ccc(C(=O)Nc2ccc(Oc3ccc4nc(NC(=O)C5CC5)cn4c3)c(F)c2)c(=O)n1-c1ccccc1 | 0
CN1CCN(CCCNc2nccc(-c3c(-c4ccc(F)cc4)nn4cc(C(N)=O)ccc34)n2)CC1 [GW622475] | 9
CS(=O)c1ccc(-c2coc3ccc(-c4n[nH]c(=O)o4)cc23)cc1 (centres unmarked) | 0
O=c1[nH]cc(-c2ccc(O)cc2)c2sc(-c3ccncc3)cc12 [GSK1033723] | 1
Cn1ccc2ncnc(Oc3ccc(NC(=O)Nc4cccc(C(F)(F)F)c4)c(Cl)c3)c21 | 0
Cc1ccc(Nc2ccnc(Nc3ccc4c(c3)CS(=O)(=O)C4)n2)cc1O.Cl [GW579362] | 0
Cc1ccn2nc(-c3ccc(F)cc3)c(-c3ccncc3)c2c1.Cl [GW457859] | 0
C[C@@H](Oc1cc(-n2cnc3cc(-c4ccncc4)ccc32)sc1C(N)=O)c1ccccc1Cl [GSK479719] | 32
Cc1ccc2c(-c3ccnc(Nc4ccc(C(F)(F)F)cc4)n3)cnn2n1 [GW819776] | 3
COc1cccc(C2=C(Nc3cccc(Cl)c3)C(=O)NC2=O)c1 [SB-341556] | 20
Cn1ccc2ncnc(Oc3ccc(NC(=O)Nc4cncc(C(F)(F)F)c4)c(Cl)c3)c21 | 0
O=C(Nc1ccccc1)c1cccc(Oc2ccc3nccn3n2)c1 | 4
O=C(Nc1cccc(C(F)(F)F)c1)c1cccc(Oc2ccc3nccn3n2)c1 | 16
Cn1cc(-c2cccc3c(N)c(C(N)=O)nnc23)cn1 | 11

Test system: WNK2
Conditions: concentration: 1 μM,replicates: in singlicate; n = 1

Structure (SMILES) | %Inh [%]
CC(C(=O)NC1CCN(c2ccnc(Nc3ccc(F)cc3)n2)C1)c1ccc(Cl)cc1 (centres unmarked) [GSK1379713] | 0
CNC(=O)c1ccccc1Nc1nc(Nc2cccc(CS(C)(=O)=O)c2)ncc1C.O=CO [GSK1520489] | 79
COc1ccc(Nc2nccc(N3CCC(NC(=O)c4cccc(C#N)c4)C3)n2)cc1 (centres unmarked) [GSK1379730] | 5
CN1CCN(CCNc2nc3cc(Oc4ccc(NC(=O)Nc5cc(C(F)(F)F)ccc5F)cc4)ccc3[nH]2)CC1.Cl.Cl [GW768504] | 0
COc1cc(Nc2nccc(N3CCC(NC(=O)c4cccc(C#N)c4)C3)n2)cc(OC)c1OC (centres unmarked) [GSK1379751] | 19
CSc1nccc(-c2c(-c3ccc(F)cc3)ncn2CCCN2CCOCC2)n1.Cl [SB-217146] | 0
O=C(NCC1CC1)c1ccc(-c2cc(C(=O)NC3CC3)ccc2F)cc1 [GW810445] | 24
Cl.Cl.NC[C@H](CC1CCCCC1)NC(=O)c1ccc(-c2ccnc3[nH]ccc23)s1 [GSK1581428] | 0
Cc1cccc(-c2nc(Nc3ccncc3)c3sccc3n2)n1 [GW869641] | 0
CCNCC(Cc1ccccc1)NC(=O)c1cc(Br)c(-c2ccnc3[nH]ccc23)s1.Cl.Cl (centres unmarked) [GSK1383280] | 0
CC(C)S(=O)(=O)N1CCN(Cc2ccc3c(c2)nc(NC(=O)c2ccsc2)n3C[C@H](O)c2ccccc2)CC1 [GW635815] | 0
CN(c1cccc(CNc2nc(Nc3ccc4c(c3)CC(=O)N4)ncc2C(F)(F)F)c1)S(C)(=O)=O | 0
COc1cc2nccc(Nc3ccc(Oc4ccccc4)cc3)c2cc1OC.Cl [GI261656] | 0
c1ccc(Oc2ccc(Nc3ccnc4ccc(-c5ccccn5)cc34)cc2)cc1 [GW407034] | 25
Cn1ccc2ncnc(Oc3ccc(NC(=O)Nc4cc(C(C)(C)C)on4)c(Cl)c3)c21 | 20
CS(=O)(=O)Nc1ccc(-c2ccnc3[nH]ccc23)cc1 [GSK993273] | 14
FC(F)(F)c1cc(Br)cc(Nc2nccc(-c3cnn4ncccc34)n2)c1 [GW810578] | 25
Cn1ccc2ncnc(Oc3ccc(NC(=O)Nc4cccc(C(F)(F)F)c4)c(F)c3)c21 | 0
CN(c1ccccc1CNc1nc(Nc2ccc3c(c2)CC(=O)N3)ncc1C(F)(F)F)S(C)(=O)=O | 0

Structure (SMILES) | %Inh [%]
O=C1NCCc2[nH]c(-c3ccncc3)cc21 | 26
COc1cccc(CNC(=O)NC2CCN(c3ccnc(Nc4cc(OC)c(OC)c(OC)c4)n3)C2)c1 (centres unmarked) [GSK1379765] | 33
CC(C)c1nc(-c2cccc(NS(=O)(=O)c3ccccc3)c2)c(-c2ccnc(Nc3ccc4c(c3)CN(C)CC4)n2)s1 [GSK1649598] | 0
C[C@@H](Oc1cc(-n2cnc3ccc(-c4ccncc4)cc32)sc1C(N)=O)c1ccccc1Cl [GSK483724] | 63
Cc1ccc(C(=O)Nc2ccc(Oc3ccc4nc(NC(=O)C5CC5)cn4c3)c(F)c2)c(=O)n1-c1ccccc1 | 0
CN1CCN(CCCNc2nccc(-c3c(-c4ccc(F)cc4)nn4cc(C(N)=O)ccc34)n2)CC1 [GW622475] | 8
CS(=O)c1ccc(-c2coc3ccc(-c4n[nH]c(=O)o4)cc23)cc1 (centres unmarked) | 0
O=c1[nH]cc(-c2ccc(O)cc2)c2sc(-c3ccncc3)cc12 [GSK1033723] | 26
Cn1ccc2ncnc(Oc3ccc(NC(=O)Nc4cccc(C(F)(F)F)c4)c(Cl)c3)c21 | 0
Cc1ccc(Nc2ccnc(Nc3ccc4c(c3)CS(=O)(=O)C4)n2)cc1O.Cl [GW579362] | 33
Cc1ccn2nc(-c3ccc(F)cc3)c(-c3ccncc3)c2c1.Cl [GW457859] | 5
C[C@@H](Oc1cc(-n2cnc3cc(-c4ccncc4)ccc32)sc1C(N)=O)c1ccccc1Cl [GSK479719] | 76
Cc1ccc2c(-c3ccnc(Nc4ccc(C(F)(F)F)cc4)n3)cnn2n1 [GW819776] | 0
COc1cccc(C2=C(Nc3cccc(Cl)c3)C(=O)NC2=O)c1 [SB-341556] | 29
Cn1ccc2ncnc(Oc3ccc(NC(=O)Nc4cncc(C(F)(F)F)c4)c(Cl)c3)c21 | 0
O=C(Nc1ccccc1)c1cccc(Oc2ccc3nccn3n2)c1 | 3
O=C(Nc1cccc(C(F)(F)F)c1)c1cccc(Oc2ccc3nccn3n2)c1 | 0
Cn1cc(-c2cccc3c(N)c(C(N)=O)nnc23)cn1 | 0
